Source: PubChem BioAssay (NCI)
Compounds without any hit were thinned out: in the full panel of roughly 79,000, 15% have a hit. Values without a mark were called inactive. Calls of active or inactive are those of the source. Cut-off read from the data, not from the text of the source: active = growth inhibition above about 70%; inactive = the rest.

What was measured:
[1] = NCI Yeast Anticancer Drug Screen. Data for the rad52 strain (AID 147);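 note: 0% = growth of vehicle-treated control cultures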; conditions: S. cerevisiae rad52 mutant growth inhibition, hits give high values
Procedure, shortened: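 The repair-mutant yeast strain was incubated with compounds, then growth was read and inhibition derived relative to vehicle.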

[2] = NCI Yeast Anticancer Drug Screen. Data for the wt1 strain (AID 149);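 note: 0% = growth of vehicle-treated wt1 cultures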; conditions: S. cerevisiae wt1 strain (SPY 50644) growth inhibition, hits give high values
Procedure, shortened: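 wt1 strain grown with compound or vehicle; inhibition taken from the growth difference.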

[3] = NCI Yeast Anticancer Drug Screen. Data for the rad50EPP+ strain (AID 151);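 note: 0% = growth of vehicle-treated control cultures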; conditions: S. cerevisiae rad50 mutant strain, hits give high values
Procedure, shortened: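 Vehicle-normalised growth inhibition; rad50EPP+ yeast strain, altered in DNA damage repair, compound-treated.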

[4] = NCI Yeast Anticancer Drug Screen. Data for the mgt1 strain (AID 153); conditions: S. cerevisiae mgt1 mutant growth inhibition, hits give high values
Procedure, shortened: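 Vehicle-normalized growth inhibition is determined in mgt1 yeast, a strain selected for a defined alteration in DNA repair or cell cycle control.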

[5] = NCI Yeast Anticancer Drug Screen. Data for the rad50 strain (AID 155);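 note: 0% = growth of vehicle-only cultures of the same strain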; conditions: S. cerevisiae rad50 strain growth inhibition, hits give high values
Procedure, shortened: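 DNA repair mutant yeast, compound exposure, growth read-out; inhibition is taken relative to vehicle.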

[6] = NCI Yeast Anticancer Drug Screen. Data for the mec2-1 strain (AID 157); conditions: S. cerevisiae mec2-1 strain, hits give high values
Procedure, shortened: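 Mutant yeast (mec2-1) grown with compound; growth inhibition relative to vehicle control reported.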

[7] = NCI Yeast Anticancer Drug Screen. Data for the rad14 strain (AID 159);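 note: 0% = growth of vehicle-treated control cultures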; conditions: S. cerevisiae rad14 strain growth inhibition, hits give high values
Procedure, shortened: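 DNA repair-defective yeast, compound-exposed; % growth inhibition derived by comparison with vehicle-treated controls.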

[8] = NCI Yeast Anticancer Drug Screen. Data for the sgs1 mgt1 strain (AID 161);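 note: 0% = growth of cultures given vehicle only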; conditions: S. cerevisiae sgs1 mgt1 strain, hits give high values
Procedure, shortened: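 This yeast growth screen uses a strain with defined DNA-repair lesions; compound-treated growth is compared with vehicle-treated growth.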

[9] = NCI Yeast Anticancer Drug Screen. Data for the CLN2oe strain (AID 163);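 note: 0% = growth of vehicle-only control cultures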; conditions: S. cerevisiae CLN2oe strain, hits give high values
Procedure, shortened: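 Compounds are applied to yeast harbouring a defined cell-cycle control change; reduced growth compared with vehicle-treated controls gives the value.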

[10] = NCI Yeast Anticancer Drug Screen. Data for the cln2 rad14 strain (AID 165);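 note: 0% = growth equal to vehicle treated cultures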; conditions: S. cerevisiae cln2 rad14 strain, hits give high values
Procedure, shortened: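 Readout is yeast growth inhibition versus vehicle-treated controls, using a strain with cln2 and rad14 alterations exposed to compound.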

[11] = NCI Yeast Anticancer Drug Screen. Data for the bub3 strain (AID 167); conditions: S. cerevisiae bub3 mutant strain, hits give high values
Procedure, shortened: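 In this screen, a yeast mutant lacking normal mitotic checkpoint function is challenged with compound. Relative growth versus vehicle gives the inhibition value.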

[12] = NCI Yeast Anticancer Drug Screen. Data for the wt2 strain (AID 169);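 note: 0% = growth of vehicle-treated yeast cultures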; conditions: S. cerevisiae wt2 strain growth inhibition, hits give high values
Procedure, shortened: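 Against vehicle-treated controls, the growth of yeast exposed to each compound was compared, and the inhibition was recorded.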

[13] = NCI Yeast Anticancer Drug Screen. Data for the mlh1 strain (AID 171);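 note: 0% = growth of vehicle-treated control cultures of the same strain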; conditions: S. cerevisiae mlh1 strain growth inhibition, hits give high values
Procedure, shortened: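 Measured: yeast growth. Reference: vehicle-treated controls. Organism: strain with a defined alteration affecting DNA damage repair or cell cycle control, treated with compound.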

[14] = NCI Yeast Anticancer Drug Screen. Data for the sgs1 strain (AID 173);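 note: 0% = growth of vehicle-only control cultures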; conditions: S. cerevisiae sgs1 mutant, hits give high values
Procedure, shortened: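 Each compound was added to cultures of the altered yeast strain. Growth was recorded, and inhibition was derived by comparison with vehicle controls.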

[15] = NCI Yeast Anticancer Drug Screen. Data for the mlh1 rad18 strain (AID 175); conditions: S. cerevisiae mlh1 rad18 strain growth inhibition, hits give high values
Procedure, shortened: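 Genetically defined yeast (DNA repair-deficient) exposed to compounds; growth inhibition determined relative to vehicle.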

[16] = NCI Yeast Anticancer Drug Screen. Data for the rad18 strain (AID 177); conditions: S. cerevisiae rad18 mutant growth inhibition, hits give high values
Procedure, shortened: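 Vehicle-treated cultures served as the baseline for scoring compound-induced growth inhibition in DNA-repair-mutant yeast.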

[17] = at 5.0 µM (retest, dose inferred, filed as 0.5)
[18] = at 50.0 µM (retest, dose inferred, filed as 5.0)

CC1=C(SCc2ccccc2)C(=O)c2ccccc2C1=O
growth inhibition ([1]; at 1.2 µM): -28% | growth inhibition ([1]; at 3.7 µM): -24% | growth inhibition ([1]; at 11.0 µM): 4% | growth inhibition ([1]; at 33.0 µM): 81% (active) | growth inhibition ([1]; at 100.0 µM): 90% (active) | growth inhibition ([2]; at 1.2 µM): -15% | growth inhibition ([2]; at 3.7 µM): -15% | growth inhibition ([2]; at 11.0 µM): -7% | growth inhibition ([2]; at 33.0 µM): 64% | growth inhibition ([2]; at 100.0 µM): 91% (active) | growth inhibition ([3]; at 1.2 µM): -28% | growth inhibition ([3]; at 3.7 µM): -20% | growth inhibition ([3]; at 11.0 µM): -4% | growth inhibition ([3]; at 33.0 µM): 35% | growth inhibition ([3]; at 100.0 µM): 59% | growth inhibition ([4]; at 1.2 µM): -74% | growth inhibition ([4]; at 3.7 µM): -64% | growth inhibition ([4]; at 11.0 µM): -51% | growth inhibition ([4]; at 33.0 µM): 43% | growth inhibition ([4]; at 100.0 µM): 89% (active) | growth inhibition ([5]; at 1.2 µM): -12% | growth inhibition ([5]; at 3.7 µM): -22% | growth inhibition [5, 17]: 99% (active) | growth inhibition ([5]; at 11.0 µM): 8% | growth inhibition ([5]; at 33.0 µM): 81% (active) | growth inhibition [5, 18]: 91% (active) | growth inhibition ([5]; at 50.0 µM): 68.9% | growth inhibition ([5]; at 100.0 µM): 87% (active) | growth inhibition ([6]; at 1.2 µM): -78% | growth inhibition ([6]; at 3.7 µM): -69% | growth inhibition [6, 17]: 98% (active) | growth inhibition ([6]; at 11.0 µM): -68% | growth inhibition ([6]; at 33.0 µM): 74% (active) | growth inhibition [6, 18]: 92% (active) | growth inhibition ([6]; at 50.0 µM): 51.1% | growth inhibition ([6]; at 100.0 µM): 90% (active) | growth inhibition ([7]; at 1.2 µM): -32% | growth inhibition ([7]; at 3.7 µM): -37% | growth inhibition ([7]; at 11.0 µM): -35% | growth inhibition ([7]; at 33.0 µM): 85% (active) | growth inhibition ([7]; at 100.0 µM): 92% (active) | growth inhibition [8, 17]: -23% | growth inhibition [8, 18]: 34% | growth inhibition ([8]; at 50.0 µM): 71.3% (active) | growth inhibition ([9]; at 1.2 µM): -44% | growth inhibition ([9]; at 3.7 µM): -22% | growth inhibition ([9]; at 11.0 µM): -27% | growth inhibition ([9]; at 33.0 µM): 63% | growth inhibition ([9]; at 100.0 µM): 80% (active) | growth inhibition [10, 17]: 44% | growth inhibition [10, 18]: 53% | growth inhibition ([10]; at 50.0 µM): 46.2% | growth inhibition ([11]; at 1.2 µM): -14% | growth inhibition ([11]; at 3.7 µM): -17% | growth inhibition [11, 17]: 20% | growth inhibition ([11]; at 11.0 µM): 26% | growth inhibition ([11]; at 33.0 µM): 84% (active) | growth inhibition [11, 18]: 64% | growth inhibition ([11]; at 50.0 µM): 79% (active) | growth inhibition ([11]; at 100.0 µM): 90% (active) | growth inhibition ([12]; at 1.2 µM): -19% | growth inhibition ([12]; at 3.7 µM): -40% | growth inhibition ([12]; at 11.0 µM): -10% | growth inhibition ([12]; at 33.0 µM): 75% (active) | growth inhibition ([12]; at 100.0 µM): 92% (active) | growth inhibition ([13]; at 1.2 µM): -43% | growth inhibition ([13]; at 3.7 µM): -29% | growth inhibition ([13]; at 11.0 µM): -19% | growth inhibition ([13]; at 33.0 µM): 62% | growth inhibition ([13]; at 100.0 µM): 89% (active) | growth inhibition ([14]; at 1.2 µM): -53% | growth inhibition ([14]; at 3.7 µM): -56% | growth inhibition ([14]; at 11.0 µM): -29% | growth inhibition ([14]; at 33.0 µM): 76% (active) | growth inhibition ([14]; at 100.0 µM): 90% (active) | growth inhibition [15, 17]: 99% (active) | growth inhibition [15, 18]: 92% (active) | growth inhibition ([15]; at 50.0 µM): 73.5% (active) | growth inhibition ([16]; at 1.2 µM): -23% | growth inhibition ([16]; at 3.7 µM): -46% | growth inhibition ([16]; at 11.0 µM): -27% | growth inhibition ([16]; at 33.0 µM): 79% (active) | growth inhibition ([16]; at 100.0 µM): 90% (active)

COc1ccc(C(NCCNC(c2ccc(OC)c(OC)c2)c2cc3c(cc2O)OCO3)c2cc3c(cc2O)OCO3)cc1OC (stereo unspecified)
growth inhibition ([1]; at 1.2 µM): -1% | growth inhibition ([1]; at 3.7 µM): -6% | growth inhibition ([1]; at 11.0 µM): 7% | growth inhibition ([1]; at 33.0 µM): 89% (active) | growth inhibition ([1]; at 100.0 µM): 99% (active) | growth inhibition ([2]; at 1.2 µM): 4% | growth inhibition ([2]; at 3.7 µM): -2% | growth inhibition ([2]; at 11.0 µM): 2% | growth inhibition ([2]; at 33.0 µM): 29% | growth inhibition ([2]; at 100.0 µM): 99% (active) | growth inhibition ([3]; at 1.2 µM): -6% | growth inhibition ([3]; at 3.7 µM): -11% | growth inhibition ([3]; at 11.0 µM): 10% | growth inhibition ([3]; at 33.0 µM): 87% (active) | growth inhibition ([3]; at 100.0 µM): 97% (active) | growth inhibition ([4]; at 1.2 µM): 2% | growth inhibition ([4]; at 3.7 µM): 4% | growth inhibition ([4]; at 11.0 µM): 3% | growth inhibition ([4]; at 33.0 µM): 3% | growth inhibition ([4]; at 100.0 µM): 99% (active) | growth inhibition ([5]; at 1.2 µM): 4% | growth inhibition ([5]; at 3.7 µM): -10% | growth inhibition [5, 17]: -12% | growth inhibition ([5]; at 11.0 µM): 19% | growth inhibition ([5]; at 33.0 µM): 74% (active) | growth inhibition [5, 18]: 7% | growth inhibition ([5]; at 50.0 µM): 38.2% | growth inhibition ([5]; at 100.0 µM): 99% (active) | growth inhibition ([6]; at 1.2 µM): -1% | growth inhibition ([6]; at 3.7 µM): 1% | growth inhibition [6, 17]: -11% | growth inhibition ([6]; at 11.0 µM): 9% | growth inhibition ([6]; at 33.0 µM): 78% (active) | growth inhibition [6, 18]: 95% (active) | growth inhibition ([6]; at 50.0 µM): 27.9% | growth inhibition ([6]; at 100.0 µM): 99% (active) | growth inhibition ([7]; at 1.2 µM): 1% | growth inhibition ([7]; at 3.7 µM): 5% | growth inhibition ([7]; at 11.0 µM): 27% | growth inhibition ([7]; at 33.0 µM): 92% (active) | growth inhibition ([7]; at 100.0 µM): 99% (active) | growth inhibition [8, 17]: 4% | growth inhibition [8, 18]: 48% | growth inhibition ([8]; at 50.0 µM): 72.2% (active) | growth inhibition ([9]; at 1.2 µM): -6% | growth inhibition ([9]; at 3.7 µM): 1% | growth inhibition ([9]; at 11.0 µM): 7% | growth inhibition ([9]; at 33.0 µM): 18% | growth inhibition ([9]; at 100.0 µM): 98% (active) | growth inhibition [10, 17]: -29% | growth inhibition [10, 18]: 23% | growth inhibition ([10]; at 50.0 µM): 41.2% | growth inhibition ([11]; at 1.2 µM): -1% | growth inhibition ([11]; at 3.7 µM): -6% | growth inhibition [11, 17]: -21% | growth inhibition ([11]; at 11.0 µM): 0% | growth inhibition ([11]; at 33.0 µM): 15% | growth inhibition [11, 18]: 28% | growth inhibition ([11]; at 50.0 µM): 54.8% | growth inhibition ([11]; at 100.0 µM): 98% (active) | growth inhibition ([12]; at 1.2 µM): -1% | growth inhibition ([12]; at 3.7 µM): -2% | growth inhibition ([12]; at 11.0 µM): 7% | growth inhibition ([12]; at 33.0 µM): 50% | growth inhibition ([12]; at 100.0 µM): 99% (active) | growth inhibition ([13]; at 1.2 µM): 2% | growth inhibition ([13]; at 3.7 µM): 1% | growth inhibition ([13]; at 11.0 µM): 12% | growth inhibition ([13]; at 33.0 µM): 84% (active) | growth inhibition ([13]; at 100.0 µM): 99% (active) | growth inhibition ([14]; at 1.2 µM): 2% | growth inhibition ([14]; at 3.7 µM): 0% | growth inhibition ([14]; at 11.0 µM): 4% | growth inhibition ([14]; at 33.0 µM): 63% | growth inhibition ([14]; at 100.0 µM): 99% (active) | growth inhibition [15, 17]: -29% | growth inhibition [15, 18]: 34% | growth inhibition ([15]; at 50.0 µM): 46.6% | growth inhibition ([16]; at 1.2 µM): -4% | growth inhibition ([16]; at 3.7 µM): -4% | growth inhibition ([16]; at 11.0 µM): 8% | growth inhibition ([16]; at 33.0 µM): 75% (active) | growth inhibition ([16]; at 100.0 µM): 98% (active)
